Only some compounds are listed: those with a hit (about 2.4% of all), similar ones and a draw of the others.
Anesthetic bind – binds horse apoferritin like a general anesthetic; apoferritin/1-aminoanthracene competitive binding, fluorescence; 0.074% of 350,000 active; Potency, µM (top dose mostly 77.5 µM), usual class: inhibitors; note: nearly all actives have a fitted effect of over 20% in size
Target sequence (P02791 2-175 limits assumed): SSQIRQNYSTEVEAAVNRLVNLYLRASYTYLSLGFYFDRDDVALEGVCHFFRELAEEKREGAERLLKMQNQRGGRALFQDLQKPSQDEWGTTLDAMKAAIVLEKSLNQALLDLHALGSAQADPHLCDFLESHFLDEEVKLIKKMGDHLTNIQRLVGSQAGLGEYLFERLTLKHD
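In PBS, apoferritin at 10 uM is loaded with 1-AMA from a 50% saturated solution. After 10 min of compound exposure at ambient temperature, reduced 535 nm fluorescence indicates probe displacement.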
S2 tox – viability counter-screen for ATXN expression inhibitors. S2 cells (HEK-293 line with an ATXN2-luciferase reporter) viability, CellTiter-Fluor protease fluorescence, 24 h. Potency, µM (top dose mostly 56.7 µM), most hits filed as cytotoxic. 0.49% of 400,000 active. AID 651635; note: nearly all actives have a fitted effect of over 40% in size
TGFb SMAD3 inh – TGF-b pathway inhibition; AID 588855; 1.2% of 410,000 active; Potency, µM (doses to about 46.1 µM), hits mostly inhibitors; HepG2 CAGA-GFP TGF-b/SMAD3 reporter, GFP fluorescence, 18 h; TGF-beta stimulated, 500 pg/mL final; note: nearly all actives have a fitted effect of over 65% in size
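GFP signal (ex488/em500-530) from TGF-beta-stimulated HEPG2 CAGA-GFP cells, 500 pg/mL final, 18 h at 37 degrees C in DMEM plus 1% FBS, normalized to unstimulated and DMSO-stimulated controls.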
ATXN2 expr inh – reduces ATXN2 reporter expression in HEK-293 cells | HEK-293 ATXN2-luciferase reporter, luminescence, 24 h | 0.72% of 360,000 active | Potency, µM (highest dose often 57 µM), hits mostly inhibitors; note: nearly all actives have a fitted effect of over 55% in size
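qHTS (up to 57 uM final) was run with 24 h compound exposure of reporter cells at 37 °C. Each well was multiplexed: SteadyGlo luminescence measured ATXN2-luciferase expression after a fluorogenic Gly-Phe-AFC viability readout (25 uM final).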
HepG2 tox – kills HepG2 cells in TGF-b inhibitor counter-screen; HepG2 CAGA-GFP viability, ATP luminescence, 18 h; Potency, µM (top dose mostly 46.1 µM), hits mostly cytotoxic; 0.76% of 410,000 active
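HepG2 CAGA-GFP cells (1000/well, DMEM with 1% FBS) received compound, then TGF-beta at 500 pg/mL final, and were incubated 18 hours at 37 degrees C. Viability was read by CellTiter-Glo luminescence. Media-only wells were set as complete cell-killing and DMSO as no toxicity.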
Each line names hits and unclear results; the compound was inactive in the other large screens. Calls come from the whole dose curve; as a rule, active = well fitted curve in the direction sought with a large enough effect; inconclusive = small, poorly fitted or top-dose-only effect, or another doubt; inactive = no such curve, though single readings can be large; an effect the other way counts as inactive or inconclusive.

O=C(COc1ccc(Cl)cc1)N/N=C/c1cccc2cccnc12	Anesthetic bind inconclusive, TGFb SMAD3 inh inconclusive, ATXN2 expr inh 25.1µM
Oc1c(N=Nc2ccccn2)ccc2ccccc12	Anesthetic bind inconclusive, S2 tox 10µM, TGFb SMAD3 inh 6.3µM, ATXN2 expr inh 7.9µM
C[C@@H](c1ccccc1)N1C(=O)[C@H]2[C@H]3[C@H](O)[C@H](O)C/C(=N/OCc4ccccc4)[C@@H]3CC[C@@H]2C1=O	none (no result: S2 tox, TGFb SMAD3 inh, ATXN2 expr inh, HepG2 tox)
CCC1=NN(C(=O)c2ccc(Cl)cc2)C(O)(c2ccccc2)C1 (stereo not given)	S2 tox inconclusive, TGFb SMAD3 inh inconclusive (no result: ATXN2 expr inh)
O=c1[nH]nc(CNc2ccc(O)cc2)c2ccccc12	TGFb SMAD3 inh inconclusive, HepG2 tox 10µM
COc1ccccc1NC(=O)Cc1nnc(SCC(=O)c2ccc(F)cc2)n1C	none
CC(C)(O)CC[C@@H](O)[C@](C)(O)[C@H]1CC[C@@]2(O)C3=CC(=O)[C@@H]4C[C@@H](O)[C@@H](O)C[C@]4(C)[C@@H]3CC[C@]12C	none (no result: Anesthetic bind, S2 tox, TGFb SMAD3 inh, HepG2 tox)
CCCCN(CCCNC(=S)NCCCc1cnc[nH]1)c1ccc(Br)cn1	S2 tox 18µM, TGFb SMAD3 inh inconclusive, ATXN2 expr inh inconclusive (no result: Anesthetic bind)
CCOC(=O)c1ccc(N2C(=O)c3[nH]nc(-c4ccccc4)c3C2c2cccs2)cc1 (stereo not given)	TGFb SMAD3 inh 7.1µM (no result: S2 tox, ATXN2 expr inh)
COc1ccccc1NC1=C(NC(C)=O)C(=O)c2ccccc2C1=O	TGFb SMAD3 inh 14µM
CCc1cccc(CC)c1NC(=S)NCCc1c(C)[nH]c2ccc(C)cc12	S2 tox inconclusive, TGFb SMAD3 inh 12.6µM, ATXN2 expr inh 17.8µM
Cc1ccccc1C(=O)N/N=C/c1ccccn1	none
Cc1ccccc1C(=O)NNC(=S)Nc1cccc(C(F)(F)F)c1	TGFb SMAD3 inh inconclusive, ATXN2 expr inh inconclusive, HepG2 tox 10µM
COc1ccc(-c2nc3c4ccccc4ccn3c2CN2CCCCC2)cc1OC	S2 tox 32µM, TGFb SMAD3 inh inconclusive (no result: ATXN2 expr inh)
COc1ccc(C(=O)NC(C)CCc2ccccc2)c(O)c1 (stereo not given)	S2 tox inconclusive, TGFb SMAD3 inh inconclusive
CC(=O)Cc1cc(O)c2ccccc2c1OC(=O)c1ccccc1	TGFb SMAD3 inh inconclusive, HepG2 tox 20µM (no result: S2 tox)
Oc1ccc(Nc2nc(-c3ccc(Cl)cc3)nc3ccccc23)cc1	TGFb SMAD3 inh inconclusive, HepG2 tox 14µM (no result: S2 tox, ATXN2 expr inh)
CS(=O)(=O)c1nc([N+](=O)[O-])nn1CCCc1ccccc1	TGFb SMAD3 inh inconclusive, ATXN2 expr inh inconclusive (no result: Anesthetic bind, S2 tox)
Nc1nc(Sc2ccc([N+](=O)[O-])c3nonc23)c2[nH]cnc2n1	TGFb SMAD3 inh inconclusive, ATXN2 expr inh 14.1µM (no result: Anesthetic bind, S2 tox)
COc1ccc(/C=N/Nc2cc(C)nc3ccccc23)cc1	S2 tox inconclusive, TGFb SMAD3 inh inconclusive, ATXN2 expr inh inconclusive
Cc1cnc(Nc2nc3ccccc3o2)nc1C(=O)Nc1cccc(C(F)(F)F)c1	TGFb SMAD3 inh inconclusive, HepG2 tox 5.01µM
Cc1ccccc1CS(=O)(=O)c1nnc([C@H](Cc2ccccc2)NC(=O)OC(C)(C)C)o1	Anesthetic bind inconclusive, TGFb SMAD3 inh inconclusive, ATXN2 expr inh inconclusive (no result: S2 tox)
c1ccc(Nc2ccccc2)cc1	none (no result: Anesthetic bind)
CCC1=NN(C(=O)c2ccccc2O)C(O)(c2ccccc2)C1 (stereo not given)	TGFb SMAD3 inh 13µM, HepG2 tox 14µM (no result: S2 tox)
COc1ccc(Cn2c(C(=O)O)c(CNCc3cccs3)c3ccc(C)cc32)cc1	S2 tox 5µM, TGFb SMAD3 inh inconclusive, ATXN2 expr inh inconclusive
O=C1CC(O)(C(F)(F)F)Oc2c1ccc1ccccc21 (stereo not given)	TGFb SMAD3 inh 16µM, HepG2 tox 10µM
Cn1cc(SCC(=O)Nc2nc3ccccc3s2)c2ccccc21	ATXN2 expr inh 25.1µM
C[N+]1=C(/C=C/Nc2ccccc2Cl)C(C)(C)c2ccccc21	TGFb SMAD3 inh inconclusive
CC(=O)O[C@@H]1[C@@H](O)CN[C@@H]1Cc1ccccc1	TGFb SMAD3 inh inconclusive (no result: S2 tox, ATXN2 expr inh)
Cc1nc2c([nH]1)CCN(C(=O)c1ccc(NC(=O)c3ccccc3-c3ccccc3)cc1)c1ccccc1-2	none (no result: Anesthetic bind, S2 tox, TGFb SMAD3 inh, HepG2 tox)
